The text below walks through data of the supplement of paper PMC10681739.

The target of the assay is T1, ETS1 (UniProt P14921).
T1 sequence: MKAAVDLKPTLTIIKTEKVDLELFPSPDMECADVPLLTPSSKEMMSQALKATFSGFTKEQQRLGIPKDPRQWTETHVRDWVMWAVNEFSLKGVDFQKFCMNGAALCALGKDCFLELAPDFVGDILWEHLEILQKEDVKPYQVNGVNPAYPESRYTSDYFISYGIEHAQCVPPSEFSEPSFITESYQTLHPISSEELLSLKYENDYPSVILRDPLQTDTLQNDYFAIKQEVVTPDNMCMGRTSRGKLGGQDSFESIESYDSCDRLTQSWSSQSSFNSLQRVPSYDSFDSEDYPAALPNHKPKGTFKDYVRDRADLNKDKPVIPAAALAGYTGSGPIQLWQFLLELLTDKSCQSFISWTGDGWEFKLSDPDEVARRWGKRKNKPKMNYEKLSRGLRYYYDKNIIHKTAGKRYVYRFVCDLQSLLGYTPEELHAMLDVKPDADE
Nature of the assay: ETS1 binding intensity (PBM fluorescence) in presence of RUNX1, normalised to ETS1-only experiment (arbitrary fluorescence units); higher = stronger binding. The settings on record: ETS1 concentration 1 nM; RUNX1 concentration 25 nM. The method, then:
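Cooperative genomic-context PBM: 36-bp genomic probes with neighbouring ETS1 and RUNX1 sites, double-stranded on Agilent 4x180k arrays. Full-length recombinant human ETS1 (1 nM) was incubated alone or with RUNX1 (25 nM) and detected with anti-ETS1 antibody plus Alexa488 secondary. Value is the median fluorescence intensity over 4 replicate spots; the ETS1+RUNX1 data were normalised to the ETS1-only data using probes without RUNX1 sites. The 36-bp variable region sits on the array probe with constant linker/primer flanks that are not printed.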
Take CAGTGGCAGGAAGAGGTCAGAAACCACTCGTGGTGG: the ETS1 binding intensity stood at 870. In the case of CAGATTCCCGGAAAGGGGGACATGTAGCCGCAAAAG, the ETS1 binding intensity stood at 1990. Next, TCATATCCGGCAGGAATGGGTTTTGTGGCTTTGTGC: 1400. Turning to CCCACCCGGAAATGAGCCAACAGTGGTTTCGCCCCG, the ETS1 binding intensity was found to be 2010.

Consider AGCTCCAGGAAGAGGGCCTGAAAACCAAACGGGGGA, for which the ETS1 binding intensity worked out at 474. Turning to GCTCGCGTCATCCTGCAGCGCCGACACCACAGACAC, the ETS1 binding intensity was determined as 505. Turning to TAAAACACCAGGAAACTCTGTGGTGAGTGGGAGGTG, the ETS1 binding intensity came to 1220.

Regarding CAAGCACATTACGGAAGAGGCTGACCGCAAATACGA, the ETS1 binding intensity stood at 6680. Next, CTTCATCAACCCATCCTGTCTTGTGGTTAAGTCAAG: 1700; TGGCTTTGCAGAAGGAAGCTGTGGTTTCTGGTCTTC: 3340; AGTCTCGTTTCCTGTGCGCTGTGGCCACCTGGCAGC: 1050. For AGCTTTCCTTTTCCGGTTGCGGCGCCGCGCGTTGAT, the ETS1 binding intensity was 1820.

For the sequence AAATATAGTGCTAAAGGAAGTGGTTTTCATGCAACT, the ETS1 binding intensity is 4140.

Turning to CTCAGGAATGCGGAAGTGCTCTGTGGGCACCCACCA, the ETS1 binding intensity turned out to be 5950. Next, CAGATTTCCGGCTTCTGAGGAGCTGCCCTACCACAG: 398; TAGGCTGAAGACTTCCGCCCCGCAGAGGACTTGCCT: 974; AGCGGCCGAAGGAAGTGACGTTTGCGGCAGTAAGGC: 1450.

Take TTGGAGGCGGAAACAGGCACCGAAAGCGGTGGAAGT: the ETS1 binding intensity was 2120. With CCTGTCCGGAAGTCCTGAGAGGGAATCGCCCGCAAA, the ETS1 binding intensity is 5360. As for AGGACCGGAAGTGCCCGAGGGCGGCCGCAGAACGGT, the ETS1 binding intensity came out at 16700. With TTGGCTTTGTGTTTCCGCGGTGTTGGTAGAGTCTCG, the ETS1 binding intensity is 482.

Consider ACCTGTAGGCGGAAGTCTGTGGCTTTATTTACACAG, for which the ETS1 binding intensity worked out at 5710. With CGAGCTCGCAAGAGGAAACCGCGGCGCGGAGGCAGC, the ETS1 binding intensity amounted to 1130. As to CCACTGCTTCCGCCTTCTCTGCTGGCTGCGGGGAGC, the ETS1 binding intensity stood at 516. Turning to AGCGCCACACTTCCGCTTTGCGGCAGTGTGCGCCCC, the ETS1 binding intensity came to 3280. GAACATGGTCTCCGCTTCCGCCGCAACCTCGGCCTT: the ETS1 binding intensity was found to be 744. For CCAGCCCAGGAAACAAGGAACCCCAAAGCCACAGGA, the ETS1 binding intensity worked out at 579. On to GAAATTTCCGCTTTCTTTCTGCAGCAGGAACCGCGG, for which the ETS1 binding intensity stood at 2590. For TTGGTGACCTCTTCCTGTCCGCTGTGGTGTTGTTAC, the ETS1 binding intensity was 1240. As to CGGGACACAGGAAGCCGTTGTGGGGCCCCGGGGCCA, the ETS1 binding intensity came out at 1970. GAGCGCCCACTTCCTGTTTACCACCCAGCCTCTTCG: the ETS1 binding intensity was determined as 5330. Next, CCTCAATTTCCTGGCCAGAGAAACCACTGCCTCTCA: 526. In the case of TCTCCTTTCAGGAAGCTGCACCCAAACCACCCTCAG, the ETS1 binding intensity was found to be 610. Turning to GCGCAAGGATCCGGTTTGTTGTGGTGTGGGGAGGGG, the ETS1 binding intensity was 503. With GTGAACTTCCTCCCCCACTGCCTATTTTTACCGCAG, the ETS1 binding intensity was 596. For the sequence GGCAGCAAGAAAGGAAATAGTGTGGTTGGGTGGAGA, the ETS1 binding intensity stood at 1640. With GCTCAAGTACCGGAAAGGCCCGCAGAAAGAAGGGCA, the ETS1 binding intensity was 1270.

On to TGAGTCACAGAGACAGGATGTGGTGCAGGGGGTATT, for which the ETS1 binding intensity stood at 13500.

Consider GAGCCCAACCGGCATCCGTCGCGGTTGGACGTGGGC, for which the ETS1 binding intensity is 490.

As to CCTCAAAACCCGGAAACGCCTTGCGGGGCAGTGTGG, the ETS1 binding intensity turned out to be 4480.
